# Experimental data from PubChem BioAssay AID1347418 (Sanford-Burnham Center for Chemical Genomics, 2020).
# Among all 1,300 compounds or so, about 750 (58%) were called active. Some of the results follow. Values without a mark were called inactive.
# Target: Sulfhydryl oxidase 1 (Homo sapiens) (UniProt O00391)
# Assay: QSOX1 enzyme inhibitors, primary screen, biochemical, ROS-Glo H2O2 luminescence, HTS (AID 1347418)
# Settings: recombinant QSOX1, ROS-Glo H2O2 luminescence, at 12.5 µM, hits give high values; active = any value above zero unless noted
# Sulfhydryl oxidase 1 (Homo sapiens), sequence (O00391 whole entry, looked up): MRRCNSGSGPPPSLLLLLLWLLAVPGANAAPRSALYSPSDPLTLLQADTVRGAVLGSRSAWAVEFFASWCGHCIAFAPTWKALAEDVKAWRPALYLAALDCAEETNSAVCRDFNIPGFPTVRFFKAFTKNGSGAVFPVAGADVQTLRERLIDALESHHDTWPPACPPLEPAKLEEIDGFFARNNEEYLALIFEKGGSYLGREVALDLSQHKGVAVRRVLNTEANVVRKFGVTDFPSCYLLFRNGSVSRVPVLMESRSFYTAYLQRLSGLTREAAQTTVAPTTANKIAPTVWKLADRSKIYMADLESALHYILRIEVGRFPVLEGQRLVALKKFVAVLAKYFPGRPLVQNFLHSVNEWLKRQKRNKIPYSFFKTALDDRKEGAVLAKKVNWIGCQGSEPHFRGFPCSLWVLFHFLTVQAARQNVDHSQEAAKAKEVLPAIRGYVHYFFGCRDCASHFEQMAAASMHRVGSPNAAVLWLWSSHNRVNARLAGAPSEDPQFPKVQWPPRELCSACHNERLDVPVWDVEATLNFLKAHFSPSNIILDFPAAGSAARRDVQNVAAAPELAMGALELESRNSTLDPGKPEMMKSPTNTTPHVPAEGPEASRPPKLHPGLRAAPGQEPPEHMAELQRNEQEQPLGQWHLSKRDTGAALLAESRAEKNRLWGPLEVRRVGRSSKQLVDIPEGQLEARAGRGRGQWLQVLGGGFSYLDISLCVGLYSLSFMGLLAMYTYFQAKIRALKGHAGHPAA
row,SMILES,inhibition
1,O=C(Cc1ccc(Cl)c(Cl)c1)N1CCCCC1CN1CCCC1 (configuration not stated),-1.7%
2,CC1(C(=O)O)C2CCC(O2)C1(C)C(=O)O (configuration not stated),-3.3%
3,C[C@H]1C2Cc3ccc(O)cc3C1(C)CCN2CC1CC1 (some centres not stated),4.5% [setting not given] (active)
4,CC(NC(C)(C)C)C(=O)c1cccc(Cl)c1 (configuration not stated),0.7% [setting not given] (active)
5,CCn1cnc2c(Nc3cccc(Cl)c3)nc(N[C@@H]3CCCC[C@@H]3N)nc21,0.3% (active)
6,C=CCN1CCC23c4c5ccc(O)c4O[C@H]2C(=O)CC[C@@]3(O)C1C5 (some centres not stated),3.2% [setting not given] (active)
7,Cc1sc2ccccc2c1CC1=NCCN1,-3.3%
8,C[C@H](Cc1ccc2c(c1)OC(C(=O)O)(C(=O)O)O2)NC[C@H](O)c1cccc(Cl)c1,-1.8%
9,COc1cc(C(O)CN)ccc1O (configuration not stated),4.4% (active)
10,O=C(O)Cc1cnc[nH]1,4.8% (active)
11,CC(C)c1cccc(C(C)C)c1O,0.9% (active)
12,NCCc1ccc(S(=O)(=O)F)cc1,5.8% (active)
13,NC(Cc1ccc(N(CCCl)CCCl)cc1)C(=O)O (configuration not stated),32.1% (active)
14,CNCC(O)c1ccc(O)cc1 (configuration not stated),2.1% [setting not given] (active)
15,CC(C)=CCOc1c2occc2cc2ccc(=O)oc12,2.6% [setting not given] (active)
16,COc1ccc(C(=O)N2CCCC2=O)cc1,-3% [setting not given]
17,Cc1ccc(S(=O)(=O)N[C@@H](CCCCN)C(=O)CCl)cc1,2.5% (active)
18,NCC(O)c1cc(O)c(O)cc1F (configuration not stated),12.3% (active)
19,CO[C@H]1CC=C2CCN3CCC4=C(CC(=O)OC4)[C@]23C1,0.6% (active)

row,SMILES,inhibition
1,O=[N+]([O-])/C=C/c1ccc2c(c1)OCO2,-5.8%
2,NC(Cn1oc(=O)[nH]c1=O)C(=O)O (configuration not stated),2.7% (active)
3,CC(C)NP(=O)(NC(C)C)OP(=O)(NC(C)C)NC(C)C,10.1% (active)
4,CP(=O)(O)C1=CCNCC1,0.8% (active)
5,c1ccc2sc(C3(N4CCCCC4)CCCCC3)cc2c1,0.2% (active)
6,C[C@H](N)Cc1cccc(C(F)(F)F)c1,1.6% [setting not given] (active)
7,COc1ccc(OC)c(C(O)C(C)N)c1 (configuration not stated),-1.4% [setting not given]
8,O=C1/C(=C/c2ccccc2)C[C@@]2(O)[C@H]3Cc4ccc(O)c5c4[C@@]2(CCN3CC2CC2)[C@H]1O5,-0.8% [setting not given]
9,CCCN1CCC[C@@H]2Cc3[nH]ncc3C[C@H]21,-2.4%
10,CCCN(CCC)[C@@H]1CCc2cccc(O)c2C1,3.9% (active)
11,CCCN1CCO[C@@H]2c3cc(O)ccc3OC[C@H]21,4.3% (active)
12,CCCC(C)(COC(N)=O)COC(=O)NC(C)C (configuration not stated),1.5% [setting not given] (active)
13,CCCCCCCCCCCCCC(=O)O[C@@H]1[C@@H](C)[C@@]2(O)[C@@H](C=C(CO)C[C@@]3(O)C(=O)C(C)=C[C@@H]23)C2C(C)(C)[C@@]21OC(C)=O (some centres not stated),1.1% (active)
14,Nc1ccc(CCN2CCN(c3cccc(C(F)(F)F)c3)CC2)cc1,2.2% (active)
15,O=C1NCN(c2ccccc2)C12CCN(CC1COc3ccccc3O1)CC2 (configuration not stated),-3.1%
16,COC(=O)N1CCN(C(=O)Cc2ccc(Cl)c(Cl)c2)C(CN2CCCC2)C1 (configuration not stated),-0.5%
17,NC(C(=O)O)c1cc(=O)[nH]o1 (configuration not stated),-2.4%
18,CN(N=O)c1cc(O)ccc1O,4.1% (active)
